In PubChem BioAssay AID651965 (National Center for Advancing Translational Sciences (NCATS), 2013) one finds Potency data, which are given here for 99 molecules.

In all, about 340,000 compounds went through this assay and about 6,400 (1.9%) were called active. A call without a number means that no potency is given here. Inconclusive results (about 4%) are left out. This is one part of a sample in which actives are shown more often than they occur. Calls come from the whole dose curve; as a rule, active = well fitted falling curve with a large enough effect; inconclusive = small, poorly fitted or top-dose-only effect; inactive = no such curve, though single readings can be large or run the other way.
Potency is the fitted concentration of half-maximal effect.

The target in this test is ATP-dependent Clp protease proteolytic subunit (Bacillus subtilis (strain 168)) (UniProt P80244). The test is described as follows: qHTS Assay for Activators of ClpP. Note: the source files actives as falling curves though it sought activators and does not explain the sign; nearly all actives have a fitted effect of over 65% in size. As to conditions: purified B. subtilis ClpP, FRET peptide cleavage, 20 min; series mostly up to 57.5 µM. The method in brief: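 ClpP 10 microg/mL final, pH 8 Tris/KCl buffer with BSA, glycerol, Tween-20; compound pinned in; FRET-FV substrate; RT 20 min; Ex320/Em430; ΔFRET vs ADEP 5.8 microM, DMSO, no enzyme.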
Sequence of ATP-dependent Clp protease proteolytic subunit (Bacillus subtilis (strain 168)) (P80244 whole entry, looked up): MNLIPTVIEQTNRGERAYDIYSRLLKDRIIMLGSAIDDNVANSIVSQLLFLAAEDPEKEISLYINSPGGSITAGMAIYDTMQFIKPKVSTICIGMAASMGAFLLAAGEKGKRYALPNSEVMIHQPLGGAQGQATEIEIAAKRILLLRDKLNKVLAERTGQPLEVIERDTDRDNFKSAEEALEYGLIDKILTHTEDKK
For `COc1ccc2c(c1)C(C)=CC(C)(C)N2C(=O)CNCc1ccc2c(c1)OCO2`, the Potency result was “inactive”.

Take `CCCCN1CC(N2CCN(Cc3cccc(C)c3)CC2)CS1(=O)=O` (centres undefined): the Potency result was “inactive”.

For the molecule `O=C(NCc1ccccn1)c1cnc2sccn2c1=O`, the Potency is 28.2 µM (active).

For `Cc1ccc(-c2nc3c(Cl)cc(C(F)(F)F)cn3c2Cc2cccc(Cl)c2)cc1`, the Potency entry is “inactive”.

Consider `OC(c1ccc(Cl)cc1)c1ncc(-c2ccc(Cl)cc2)[nH]1` (centres undefined), for which the Potency result is “inactive”.

On to `CCC1(CC)Cc2ccccc2-c2nc(CCl)[nH]c(=O)c21`, for which the Potency result was “inactive”.

In the case of `COc1cc2nc(N3CCCN(C)CC3)nc(NC(C)C)c2cc1OC`, the Potency result was “inactive”.

On to `CC(=O)Nc1cnc(-c2ccc(O)cc2C)cn1`, for which the Potency result is “inactive”.

With `Cc1nc(NCc2ccccc2)c(C(N)=O)c2c1COC(C)(C)C2`, the Potency is 22.4 µM (active).

`CCOC(=O)c1ccc(Nc2cc3ccccc3c(=O)[nH]2)cc1`: the Potency result was “inactive”.

For the molecule `O=C(CSc1ccccc1)Nc1cccc(S(=O)(=O)N2CCOCC2)c1`, the Potency entry is “inactive”.

For `CS(=O)(=O)N1CCCCC1c1cc(C(=O)NCc2ccccc2)no1` (centres undefined), the Potency result was “inactive”.

Regarding `CC(C)C(=O)Nc1ccc2oc(=O)ccc2c1`, the Potency is 35.5 µM (active).

For the molecule `CC(Oc1ccccc1[N+](=O)[O-])C(=O)N/N=C/c1ccoc1` (centres undefined), the Potency result is “inactive”.

On to `CC1=CC(C)(C)N(C(=O)CSc2nnc(-c3ccccc3)o2)c2ccc(C)cc21`, for which the Potency result is “inactive”.

On to `Cc1nn(Cc2ccccc2)c(C)c1C(=O)NCCCN1CCCC1=O`, for which the Potency result is “inactive”.

As to `C[C@@H]1CC2=C(C(=O)OC(C)(C)O2)[C@@H](C2CC2)O1`, the Potency result was “inactive”.

Turning to `C=CCC[C@@H](CCCCC)OC(=O)/C=C/[C@@H](O)[C@H](O)C[C@H](O)CC=C`, the Potency entry is “inactive”.

Regarding `CCNC(=O)C1CCCN(C(=O)c2ccc(OC)cc2OC)CC1` (centres undefined), the Potency entry was “inactive”.

For `CN1CCCN(S(=O)(=O)c2ccc3c(c2)OCCO3)CC1`, the Potency entry is “inactive”.

On to `OC[C@@H]1CN(Cc2ccc(-c3ccccc3)cc2)C[C@H](n2cnc3c(NC4CCCC4)ncnc32)O1`, for which the Potency entry is “inactive”.

For `Cc1nc2cccnc2nc1C`, the Potency result is “inactive”.

With `O=C(NCc1ccc(F)cc1)c1cc(C2CCCCN2C(=O)C2CCCCC2)on1` (centres undefined), the Potency result was “inactive”.

As to `Fc1ccc(Nc2nc(SCc3ccccc3Cl)nc3ccccc23)cc1`, the Potency is 31.6 µM (active).

For the molecule `Cc1cccc(C)c1Cn1c(C)c(C(=O)NCc2cccc(Cl)c2)sc1=O`, the Potency result is “inactive”.

`COc1cccc(OC)c1C(=O)Nc1ccc2c(c1)n(C)c(=O)n2C`: the Potency result was “inactive”.

For the molecule `CCCCc1c(-c2ccc(Br)cc2)ncn1CCc1ccccc1OC`, the Potency entry is “inactive”.

As for `COc1ccccc1NC(=O)CN1CCN(S(=O)(=O)c2ccc(Br)cc2)CC1`, the Potency result is “inactive”.

Consider `CCOc1ccc(Cl)cc1-c1cc(C(=O)NCc2cccs2)[nH]n1`, for which the Potency entry was “inactive”.

Turning to `Oc1ccc(-c2[nH]ncc2-c2nc3ccccc3s2)c(O)c1`, the Potency entry is “inactive”.

For the molecule `CCOc1ccc(CCNC(=O)c2ccc3c(c2)sc2nc(-c4ccc(F)cc4)cn23)cc1OCC`, the Potency is 25.1 µM (active).

As to `O=C(OCC(=O)N1CCN(C(=O)c2ccco2)CC1)c1c(Cl)cccc1Cl`, the Potency is 31.6 µM (active).

Consider `CN(C)c1ccc(/C=C/C=C/c2ccnc3ccccc23)cc1`, for which the Potency entry is “inactive”.

Consider `Cc1cccc(CNC(=O)c2sc(=O)n(Cc3ccccc3C)c2C)c1`, for which the Potency entry was “inactive”.

With `CC(=O)c1c(C)[nH]c(C(=O)COc2ccc3c(C)cc(=O)oc3c2)c1C`, the Potency result is “inactive”.

As for `CC(C)Nc1nc(NCCOc2ccccc2Cl)c2sccc2n1`, the Potency result is “inactive”.

For the molecule `CCc1nc2c(OCc3cccc(OC)c3)cccn2c1N(C)C(=O)C(C)C`, the Potency result is “inactive”.

For `N#Cc1c(N)n(CCOC(=O)c2ccc(Cl)cc2)c2nc3ccccc3nc12`, the Potency was 28.2 µM (active).

For `Cc1nc2sccn2c(=O)c1S(=O)(=O)NCCc1ccccc1`, the Potency result was “inactive”.

Turning to `Cc1nc(N=C(N)N)nc2c(C)cccc12`, the Potency result is “inactive”.

As to `CCCCn1nnnc1C1(C)CCC(=O)N1Cc1ccc(OC)c(OC)c1` (centres undefined), the Potency result was “inactive”.

With `Cc1cc(=O)[nH]c(SCc2cc(Cl)ccc2OC(F)F)n1`, the Potency result was “inactive”.

With `CCNC(=O)N1CCN(S(=O)(=O)c2ccc3c(c2)OCCCO3)CC1`, the Potency entry is “inactive”.

Take `CCc1nc2ccc(C(=O)N3CCN(S(=O)(=O)CC)CC3)cn2c1N(C=O)CCC(C)C`: the Potency result was “inactive”.

For the molecule `COC(=O)[C@]12CCCCC=C1N(CCC1=CCCCC1)C(=O)[C@H](CC(=O)N1CCSCC1)C2`, the Potency entry is “inactive”.

As for `O=C(OC1CC2CC1[C@H]1CCCCN1C2=O)N1CCOCC1` (some centres undefined), the Potency result is “inactive”.

In the case of `COc1ccc(CCNC(=O)CSc2nc(C)nc3c2oc2ccccc23)cc1OC`, the Potency entry was “inactive”.

As for `CCC(C)N(c1ccc(/C=C/c2ccnc3ccccc23)cc1)C(C)CC` (centres undefined), the Potency result is “inactive”.

Take `CCCC(=O)Nc1ccc(C(=O)N/N=C/c2ccc[nH]2)cc1`: the Potency result was “inactive”.

Take `COc1cc2c(C(=O)O)c(C)n(C)c2c2ccccc12`: the Potency result was “inactive”.

Consider `Cc1nn(-c2ncc(C(F)(F)F)cc2Cl)c(=O)n1-c1ccccc1`, for which the Potency result is “inactive”.

As for `CCCCCn1c(=O)[nH]c2cc(C(=O)NCCN(C)CCCC)ccc2c1=O`, the Potency result was “inactive”.

Turning to `CC(C)(C)CC(=O)Nc1nc(C(N)Cc2ccc(C(F)(F)F)cc2)cs1` (centres undefined), the Potency entry is “inactive”.

Take `COc1ccc(-c2[nH]nc(-c3ccccc3)c2-c2nc3ccccc3[nH]2)cc1`: the Potency is 25.1 µM (active).

As to `COc1ccc(CCc2nc(-c3cccs3)no2)cc1`, the Potency result is “inactive”.

With `Cn1c(=NC(=O)CSCC(=O)N2CCCCC2)sc2ccccc21`, the Potency was 35.5 µM (active).

Turning to `Nc1ncnc2c1ncn2[C@@H]1O[C@H](C(=O)NCC(F)(F)F)[C@@H](O)[C@H]1O`, the Potency entry is “inactive”.

Regarding `COCCNc1ncnc2c1c(-c1ccccc1)cn2-c1ccc(C)c(Cl)c1`, the Potency entry was “inactive”.

`CCCOc1ccc(-c2cccc(NS(=O)(=O)c3ccccc3)c2)nn1`: the Potency entry was “inactive”.

Turning to `Cc1ccc(N2CC(C(=O)Nc3ccc(N(C)C)cc3)CC2=O)cc1Cl` (centres undefined), the Potency entry was “inactive”.

Turning to `O=C(CC(CC(=O)c1ccccc1)c1ccco1)c1ccccc1`, the Potency result was “inactive”.

With `OCC1OC(n2cnc3c(N4CCCC4)ncnc32)C(O)C1O` (centres undefined), the Potency entry is “inactive”.

As for `O=C(CN1CCOCC1)Nc1c2c(nc3c1CCC3)CCC2`, the Potency result is “inactive”.

For the molecule `CC1(C)OC(=O)C2=C(C[C@@H](C3CC3)O[C@H]2CCc2cccc(Cl)c2)O1`, the Potency result is “inactive”.

`Cc1cc(Br)cn2c(Cc3cccc(F)c3)c(-c3cccc(Br)c3)nc12`: the Potency result is “inactive”.

Consider `COc1ccc(N2C(=O)c3cccc4cccc(c34)C2=O)nn1`, for which the Potency was 15.8 µM (active).

On to `Cc1cc(=O)[nH]c(SCc2ccc(Cl)cc2)n1`, for which the Potency entry is “inactive”.

On to `O=C1CCCN1CCCNc1ncnc2c1[nH]c1ccccc12`, for which the Potency was 22.4 µM (active).

With `Cc1c(-c2cccc(NC(=O)C(C)(C)C)c2)nc2ncccn12`, the Potency entry was “inactive”.

Consider `O=c1oc2cc(O)ccc2cc1-c1ccc(F)cc1`, for which the Potency was 14.1 µM (active).

In the case of `O=C(O)c1cc(S(=O)(=O)N(Cc2ccccc2)c2cccc(C(F)(F)F)c2)ccc1Cl`, the Potency result was “inactive”.

As for `CSc1ccc(CN2CCC2(C)C(=O)Nc2ccc(C)c(O)c2)cc1` (centres undefined), the Potency entry was “inactive”.

For `C=CCNC(=O)c1ccc2nc(-c3ccco3)c(-c3ccco3)nc2c1`, the Potency result is “inactive”.

As for `CCOc1n[nH]c(-c2ccccc2)n1`, the Potency result is “inactive”.

With `COc1ccc(CC(N)c2csc(NC(=O)NC(c3ccccc3)c3ccccc3)n2)cc1` (centres undefined), the Potency entry was “inactive”.

Regarding `CCOC(=O)N1CCN(C(=O)c2ccc3nc4cc(Cl)ccc4c(=O)n3c2)CC1`, the Potency was 3.55 µM (active).

As for `Cc1cccc(-c2nnc(SC(C)C(=O)Nc3ccccc3)n2C)c1` (centres undefined), the Potency entry is “inactive”.

`CSc1ccc(-c2c(C#N)c(N)nc3c2c(C)nn3-c2ccccc2)cc1`: the Potency is 22.4 µM (active).

For the molecule `COc1ccc2oc(=O)c(C(=O)O)cc2c1`, the Potency was 20 µM (active).

Regarding `C=CCc1cccc2cc(C(=O)N3CCN(C(=O)OCC)CC3)c(=O)oc12`, the Potency result is “inactive”.

On to `CC(C)(C)NC(=O)C(c1ccco1)N(Cc1ccc2c(c1)OCO2)C(=O)Cn1nnc2ccccc21` (centres undefined), for which the Potency result was “inactive”.

In the case of `C[C@H]1CN([C@@H](C)CO)C(=O)CCCn2nncc2CO[C@@H]1CN(C)Cc1ccc(Oc2ccccc2)cc1`, the Potency entry was “inactive”.

Consider `O[C@H]1C[C@H](c2ccc(Cl)cc2)N(Cc2cccs2)C[C@@H]1n1cc(C2CC2)nn1`, for which the Potency result is “inactive”.

Consider `CCOC(=O)NC(C(F)(F)F)(C(F)(F)F)P(=O)(c1ccccc1)c1ccccc1`, for which the Potency result is “inactive”.

Turning to `O=C(Nc1ccccc1)N1CCN(C2c3ccccc3-c3ccccc32)CC1`, the Potency is 31.6 µM (active).

As to `COc1cc(C(O)c2nc(-c3cnn(C)c3)cs2)ccc1F` (centres undefined), the Potency result is “inactive”.

Regarding `Cc1ccc(S(=O)(=O)N2CCC(C)CC2)cc1C(=O)NCc1ccccn1`, the Potency result is “inactive”.

With `CC(C)(C(=O)NO)c1ccccc1`, the Potency entry was “inactive”.

Turning to `CCc1nnc(NC(=O)CCN(c2ccc(C)cc2)S(=O)(=O)c2ccccc2)s1`, the Potency entry was “inactive”.

`COc1cc(OC)c(/C=C/c2ccnc3ccccc23)c(OC)c1`: the Potency result is “inactive”.

For the molecule `O=C(Nc1ccc2c(c1)OCCO2)C(C1CC1)N1CCC(Cc2ccccc2)CC1` (centres undefined), the Potency entry is “inactive”.

For the molecule `Cc1ccc2c(c1)c1ncn(Cc3ccc(F)cc3)c(=O)c1n2C`, the Potency entry was “inactive”.

Consider `CC1CCN(C(=O)COC(=O)c2cc(=O)[nH]c3ccccc23)CC1`, for which the Potency entry was “inactive”.

On to `CC(C)CCOc1ccc(C(=O)Nc2cc(S(=O)(=O)N3CCOCC3)ccc2N2CCOCC2)cc1`, for which the Potency entry is “inactive”.

As to `O=C(COc1ccc2c3c(c(=O)oc2c1)CCC3)NC1CCCCC1`, the Potency was 14.1 µM (active).

As to `CC(=O)NCCNC(=O)c1cc(-c2cccc3ccccc23)nc2ccccc12`, the Potency result is “inactive”.

On to `CC1(C)CC(=O)c2cc(OCC(=O)NCC3CCCO3)ccc2O1` (centres undefined), for which the Potency was 11.2 µM (active).

As for `O=C(Cn1c(-c2cccs2)cc2ccccc21)NCCc1ccc(Cl)cc1`, the Potency is 20 µM (active).

In the case of `CN(C(=O)c1cc2c(=O)n3ccccc3nc2s1)C1CCCCC1`, the Potency is 3.16 µM (active).
